# Laboratory results as given in PubChem BioAssay (NCATS).
# Records with an inconclusive call do not appear. A call without a number means that no potency is given here. The source made the active and inactive calls. Calls come from the whole dose curve; as a rule, active = well fitted curve in the direction sought with a large enough effect; inconclusive = small, poorly fitted or top-dose-only effect, or another doubt; inactive = no such curve, though single readings can be large; an effect the other way counts as inactive or inconclusive.
# Legend:
# [1] = qHTS Assay for Identification of Small Molecule Agonists for Thrombopoietin (TPO) Signaling Pathway (AID 917); note: potency is the fitted concentration of half-maximal effect
# Method in brief: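 Luciferase reporter (Glycoprotein IIb promoter) in IL-3-deprived Ba/F3 cells carrying human TPO receptor; compounds co-added with 26 pM TPO, incubated 24 h, 37 C. Steadylite luminescence measured after 10 min.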
# [2] = molecular target: Muscarinic acetylcholine receptor M1 (Rattus norvegicus) (UniProt P08482); assay: qHTS Assay for Antagonists of Acetylcholine Muscarinic M1 Receptor: Measurement of IP-One Response (AID 944); note: nearly all actives have a fitted effect of over 75% in size; note: potency is the fitted concentration of half-maximal effect
# Sequence of Muscarinic acetylcholine receptor M1 (Rattus norvegicus) (P08482 whole entry, looked up): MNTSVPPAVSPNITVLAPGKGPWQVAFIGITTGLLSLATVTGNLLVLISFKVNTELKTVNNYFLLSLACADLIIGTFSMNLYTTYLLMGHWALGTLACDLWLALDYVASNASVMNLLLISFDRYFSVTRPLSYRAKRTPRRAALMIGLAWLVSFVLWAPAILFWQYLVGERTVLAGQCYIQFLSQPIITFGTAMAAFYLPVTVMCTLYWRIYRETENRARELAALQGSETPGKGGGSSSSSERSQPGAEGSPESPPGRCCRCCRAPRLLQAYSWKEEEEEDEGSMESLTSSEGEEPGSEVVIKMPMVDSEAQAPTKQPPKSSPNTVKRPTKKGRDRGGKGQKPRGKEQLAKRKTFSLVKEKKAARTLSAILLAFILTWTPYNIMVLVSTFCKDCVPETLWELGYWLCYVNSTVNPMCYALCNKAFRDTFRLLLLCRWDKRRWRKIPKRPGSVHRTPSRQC
# Method in brief: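 Antagonist mode with rat M1 receptor transfected into CHO cells. Compound is added first for 10 min, carbachol at its EC80 follows for 30 min, and lysis reagents then allow TR-FRET detection of accumulated IP1.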
# [3] = molecular target: Pyruvate kinase (Leishmania mexicana) (UniProt Q27686); assay: qHTS Validation Assay for Inhibitors of Leishmania Mexicana Pyruvate Kinase (AID 945); note: potency is the fitted concentration of half-maximal effect
# Sequence of Pyruvate kinase (Leishmania mexicana) (Q27686 2-499 E452W): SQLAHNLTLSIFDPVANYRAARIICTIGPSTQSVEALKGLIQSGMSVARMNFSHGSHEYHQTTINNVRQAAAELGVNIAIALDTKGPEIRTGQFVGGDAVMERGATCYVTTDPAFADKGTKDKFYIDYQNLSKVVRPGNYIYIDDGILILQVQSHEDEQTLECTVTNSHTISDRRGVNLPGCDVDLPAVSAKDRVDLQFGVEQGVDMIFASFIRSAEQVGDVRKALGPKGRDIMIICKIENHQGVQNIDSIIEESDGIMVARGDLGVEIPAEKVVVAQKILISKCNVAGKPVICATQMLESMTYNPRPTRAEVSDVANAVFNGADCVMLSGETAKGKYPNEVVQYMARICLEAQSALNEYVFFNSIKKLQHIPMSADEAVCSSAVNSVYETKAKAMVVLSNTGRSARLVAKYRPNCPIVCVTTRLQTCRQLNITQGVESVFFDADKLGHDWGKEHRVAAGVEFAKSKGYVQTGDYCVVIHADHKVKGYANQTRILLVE
# Method in brief: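 LmPYK E451W 0.2 nM; 0.5 mM PEP, 0.1 mM ADP, 7 mM MgCl2, 50 mM KCl, imidazole pH 7.2, 0.01% Tween 20, 0.05% BSA; 1 h RT; PKLight luminescence; DMSO-normalized.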
# [4] = qHTS Assay for Identification of Small Molecule Antagonists for Thrombopoietin (TPO) Signaling Pathway (AID 918); settings: TPO-dependent cell signaling reporter, antagonist mode; note: potency is the fitted concentration of half-maximal effect; nearly all actives have a fitted effect of over 60% in size
# Method in brief: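 Inhibitors of TPO signaling are sought by stimulating IL-3-starved murine Ba/F3 cells (human TPO receptor, Glycoprotein IIb-driven luciferase) with TPO at its EC50 of 26 pM alongside compound. After 24 hrs at 37 C, reporter luminescence is measured.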
# [5] = molecular target: Muscarinic acetylcholine receptor M1 (Rattus norvegicus) (UniProt P08482); assay: qHTS Assay for Antagonists of Acetylcholine Muscarinic M1 Receptor: Kinetic Measurement of Intracellular Calcium Response (AID 943);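 note: Fluo-4 calcium signal as peak divided by basal fluorescence over 4 min; series mostly up to about 35 µM; nearly all actives have a fitted effect of over 75% in size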
# Method in brief: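 Antagonism is measured as inhibition of the carbachol-evoked calcium rise in CHO cells transfected with rat M1. Cells are dye-loaded, exposed to compound for 10 min, then stimulated with 100 nM carbachol (EC80).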
# [6] = MultiTox-Fluor Cytotoxicity Assay - LYMP1-001 - Dead Cells (AID 946);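 note: cells exposed to compound for 16 h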; note: potency is the fitted concentration of half-maximal effect
# Method in brief: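 Seed 2500 LYMP1-001 cells/well, incubate 5 hr at 37 C; add compound, 16 hr at 37 C; add MultiTox-Fluor reagent, 60 min RT; read dead-cell fluorescence Ex/Em=485/520. Normalize to DMSO and 15 uM tetraoctylammonium bromide.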
# [7] = MultiTox-Fluor Cytotoxicity Assay - LYMP1-001 - Live Cells (AID 947); note: potency is the fitted concentration of half-maximal effect
compound,measurement,setting,value
CN(N=O)c1ccc(O)c(O)c1,Potency,[1],inactive
same,Potency,[2],inactive
same,Potency,[3],inactive
CCS(=O)(=O)Nc1cccc(C(=C2CCCCC2)c2cnc[nH]2)c1,Potency,[1],inactive
same,Potency,[2],inactive
same,Potency,[3],inactive
CCCN(CCC)CCc1c[nH]c2ccc(C(N)=O)cc12,Potency,[1],inactive
same,Potency,[3],inactive
CCCN1CCc2cc(O)cc3c2[C@H]1Cc1ccc(O)c(O)c1-3,Potency,[4],10 µM (active)
same,Potency,[3],inactive
O=C1C=CC(=O)C=C1,Potency,[1],inactive
same,Potency,[5],inactive
same,Potency,[2],inactive
same,Potency,[3],inactive
same,Potency,[6],inactive
same,Potency,[7],inactive
C[N+]1(C)[C@@H]2CC[C@H]1CC(OC(=O)c1c[nH]c3ccccc13)C2 (some centres undefined),Potency,[4],10 µM (active)
same,Potency,[3],inactive
Clc1ccc(N2C[C@H]3CC[C@@H](C2)N3)nn1,Potency,[1],inactive
same,Potency,[3],inactive
C[N+](C)(C)CC#CCOC(=O)Nc1cccc(Cl)c1,Potency,[1],inactive
same,Potency,[5],inactive
same,Potency,[2],inactive
same,Potency,[3],inactive
COc1ccc2c(c1)/C(=C/c1cnc[nH]1)C(=O)N2,Potency,[4],10 µM (active)
same,Potency,[5],inactive
same,Potency,[3],inactive
CC(C)NP(=O)(NC(C)C)OP(=O)(NC(C)C)NC(C)C,Potency,[1],inactive
same,Potency,[2],inactive
same,Potency,[3],inactive
NC(=O)COc1c(F)cc(SCCNS(=O)(=O)c2ccccc2)cc1F,Potency,[1],inactive
same,Potency,[3],inactive
Cc1[nH]c2ccc(O)cc2c1CCN,Potency,[1],inactive
same,Potency,[5],inactive
same,Potency,[2],inactive
same,Potency,[3],inactive
NC(N)=NOCC[C@H](N)C(=O)O,Potency,[1],inactive
same,Potency,[2],inactive
same,Potency,[3],inactive
c1ccc2c(c1)[I+]c1ccccc1-2,Potency,[4],0.0398 µM (active)
same,Potency,[2],inactive
same,Potency,[3],inactive
CC(C)(C)c1cc(C=C(C#N)C#N)cc(C(C)(C)C)c1O,Potency,[4],1.58 µM (active)
same,Potency,[2],1.41 µM (active)
same,Potency,[3],inactive
C[N+]1(C)CCN(c2ccccc2)CC1,Potency,[1],inactive
same,Potency,[3],inactive
CCCn1c(C)c(C(=O)c2ccc3ccccc3c2)c2ccccc21,Potency,[1],10 µM (active)
same,Potency,[2],inactive
same,Potency,[3],inactive
C[C@H](N)CN1CCc2ccc(Br)cc21,Potency,[1],inactive
same,Potency,[3],inactive
NCCc1ccc(S(=O)(=O)F)cc1,Potency,[1],inactive
same,Potency,[2],inactive
same,Potency,[3],inactive
c1ccc2cc(CC3=NCCN3)ccc2c1,Potency,[1],inactive
same,Potency,[3],inactive
OCc1cnc[nH]1,Potency,[1],inactive
same,Potency,[5],inactive
same,Potency,[2],inactive
same,Potency,[3],inactive
NCCc1c[nH]c2ccc(C(N)=O)cc12,Potency,[1],inactive
same,Potency,[2],inactive
same,Potency,[3],inactive
C=CCN=C=S,Potency,[6],inactive
same,Potency,[7],inactive
C[C@H]1CCC[C@H](O)CCCCCc2cc(O)cc(O)c2C(=O)O1,Potency,[6],inactive
same,Potency,[7],inactive
O=[N+]([O-])c1ccccc1,Potency,[6],inactive
same,Potency,[7],inactive
CCCCCCCCOC(=O)c1ccccc1C(=O)OCCCCCCCC,Potency,[6],inactive
same,Potency,[7],inactive
O=[N+]([O-])c1ccc(F)c([N+](=O)[O-])c1,Potency,[6],inactive
same,Potency,[7],inactive
[O]=[Cd],Potency,[6],inactive
same,Potency,[7],inactive
COC1=CC(=O)O[C@@H](/C=C/c2ccccc2)C1,Potency,[6],inactive
same,Potency,[7],inactive
ClCC1CO1 (centres undefined),Potency,[6],inactive
O=C(O)c1cc[c]([Hg][Cl])cc1,Potency,[5],inactive
same,Potency,[2],inactive
same,Potency,[3],3.98 µM (active)
S=C=S,Potency,[6],inactive
same,Potency,[7],inactive
O=C(O)C(Cl)(Cl)Cl,Potency,[6],inactive
same,Potency,[7],inactive
CCOC(=O)c1ccccc1C(=O)OCC,Potency,[6],inactive
same,Potency,[7],inactive
O=C1C2CC=CCC2C(=O)N1SC(Cl)(Cl)Cl (centres undefined),Potency,[6],10 µM (active)
same,Potency,[7],12.6 µM (active)
CN(N=O)c1cc(O)ccc1O,Potency,[5],inactive
same,Potency,[2],inactive
same,Potency,[3],inactive
N#CC(C#N)=Cc1cc(O)c(O)c(O)c1,Potency,[3],inactive
C[C@]12CCC(=O)C[C@@H]1CC[C@@H]1[C@@H]2CC[C@]2(C)[C@@H](O)CC[C@@H]12,Potency,[7],inactive
CC(C)Nc1ccc(Nc2ccccc2)cc1,Potency,[7],31.6 µM (active)
Clc1ccccc1Cl,Potency,[6],inactive
same,Potency,[7],inactive
O=Cc1ccco1,Potency,[6],inactive
same,Potency,[7],inactive
CC(C)(C)c1cc(O)ccc1O,Potency,[6],inactive
same,Potency,[7],inactive
CCCCCl,Potency,[6],inactive
same,Potency,[7],inactive
CN1CCC(c2c[nH]c3ccc(O)cc23)CC1,Potency,[3],inactive
ClC=C(Cl)Cl,Potency,[6],inactive
same,Potency,[7],inactive
Oc1cc(Cl)c(Cl)cc1Cl,Potency,[6],inactive
same,Potency,[7],inactive
O=c1c2ccccc2[se]n1-c1ccccc1,Potency,[5],inactive
same,Potency,[2],inactive
same,Potency,[3],10 µM (active)
O=C/C=C/c1ccccc1,Potency,[6],inactive
same,Potency,[7],inactive
[O]=[Cr](=[O])([OH])[O][Cr](=[O])(=[O])[OH],Potency,[6],inactive
same,Potency,[7],inactive
ClC(Cl)(Cl)Cl,Potency,[6],inactive
same,Potency,[7],inactive
C[C@H]1CC[C@@H]2[C@@H](C)[C@H]3[C@H](C[C@H]4[C@@H]5CC=C6CC(O[C@@H]7O[C@H](CO)[C@H](O)[C@H](O[C@@H]8O[C@H](CO)[C@@H](O)[C@H](O)[C@H]8O)[C@H]7O[C@H]7O[C@@H](C)[C@H](O)[C@@H](O)[C@H]7O)CC[C@]6(C)[C@H]5CC[C@]34C)N2C1 (some centres undefined),Potency,[7],31.6 µM (active)
